From PubChem BioAssay (EPA / NIEHS)
Results filed as inconclusive are left out. Activity calls are given as the source filed them. The calls were made as follows: active = hit-call score of the fitted dose curve at least 0.9, where 1 is the maximum; inconclusive = response in the unintended direction; inactive = score below 0.9.

Legend:
[1] = system: Thyroperoxidase (TPO), gene 54314; experiment: CCTE_Simmons_AUR_rTPO: CCTE's Amplex UltraRed Assay for Thyroperoxidase (TPO) Inhibition, Simmons Lab (AID 2283662);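 also: potency for loss of signal meaning inhibition of peroxidase activity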
Method in brief: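 Endpoint is decreased Amplex UltraRed fluorescence after a 30-min, 37C reaction of rat thyroid microsomes with 300 uM H2O2. Eight test concentrations (5 nM–87.5 uM final) in 0.5% DMSO, three biological replicates each.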

[2] = CCTE_Simmons_CellTiterGLO_HEK293T: Viability Assessment in CCTE's Assays for Thyroperoxidase (TPO) Inhibition, Simmons Lab (AID 2283665);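 as to AC50: cells exposed to compound for 24 h before readout; actives reduce ATP signal below DMSO vehicle meaning cytotoxicity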
Method in brief: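 HEK293T cells in DMEM with 1% FBS were dosed with 8 concentrations (5 nM–87.5 uM final, 0.5% DMSO) for 24 hr at 37C; ATP content was read by CellTiter-Glo luminescence, loss-of-signal versus DMSO, three biological replicates.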

[3] = Tanguay_ZF_120hpf_CIRC_legacy: (Legacy) Oregon State University Tanguay Lab 120 Hour Post-fertilization zebrafish Assay for Circulatory Malformation (AID 2283651)
Method in brief: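 Tropical 5D wild-type embryos, dechorionated with pronase at 4 hpf, were placed singly in wells at 6 hpf and exposed statically at 28C to 120 hpf (0.64% DMSO final). Circulatory malformation was scored present/absent by brightfield microscopy.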

[4] = Tanguay_ZF_120hpf_SWIM_legacy: (Legacy) Oregon State University Tanguay Lab 120 Hour Post-fertilization zebrafish Assay for Swim Bladder Malformation (AID 2283654);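 also: swim bladder malformation in each larva scored yes or no under brightfield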
Method in brief: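 Dechorionated Tropical 5D wild-type embryos, placed singly from 6 hpf, were statically exposed at 28C to 120 hpf with 0.64% DMSO final; swim bladder malformation was scored present/absent by brightfield microscopy, gain of signal relative to DMSO controls.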

[5] = Tanguay_ZF_120hpf_TRUN_legacy: (Legacy) Oregon State University Tanguay Lab 120 Hour Post-fertilization zebrafish Assay for Truncated Body (AID 2283655)
Method in brief: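 Single dechorionated zebrafish embryos received test chemical from 6 hpf in 0.64% DMSO, kept at 28C. At 120 hpf, brightfield inspection noted any truncated body.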

[6] = Tanguay_ZF_120hpf_NC_legacy: (Legacy) Oregon State University Tanguay Lab 120 Hour Post-fertilization zebrafish Assay for Notochord and Tail Malformation (AID 2283656)
Method in brief: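 Dechorionated 5D zebrafish, 1/well from 6 hpf; static exposure to 120 hpf, 28C, sealed, dark; final DMSO 0.64% v/v. NC scored binary (present/absent); dead embryos not scored. Fit vs DMSO baseline, gain direction.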

SMILES | AC50 [1] | outcome [2] | outcome [3] | outcome [4] | outcome [5] | outcome [6] | AC50 [2] | AC50 [5]
Cc1occc(=O)c1O | 21.7 µM (active) | inactive | – | – | – | – | – | –
c1ccc2occc2c1 | – | – | inactive | inactive | inactive | inactive | – | –
CC(=O)OC1CC(C)OC(C)O1 (stereo not given) | – | – | inactive | inactive | inactive | inactive | – | –
Cc1ccc(C(C)(C)C)c(O)c1 | 30 µM (active) | – | inactive | inactive | inactive | – | 22.3 µM (active) | –
CN(C)C(=O)NC1(c2ccccc2)CCN(CCC[C@]2(c3ccc(Cl)c(Cl)c3)CCCN(C(=O)c3ccccc3)C2)CC1 | – | – | inactive | inactive | inactive | inactive | – | –
CC(C)(C)c1ccccc1 | – | – | inactive | inactive | inactive | inactive | – | –
CC(C)NCC(O)c1ccc(O)c(O)c1 (stereo not given) | 0.616 µM (active) | inactive | inactive | inactive | inactive | inactive | – | –
Cc1cc(SC2=C(O)C[C@@](CCc3ccc(N)cc3)(C(C)C)OC2=O)c(C(C)(C)C)cc1CO | 0.738 µM (active) | – | inactive | inactive | inactive | inactive | 3.9 µM (active) | –
O=C1OC(c2ccc(O)cc2)(c2ccc(O)cc2)c2ccccc21 | 2.99 µM (active) | – | inactive | inactive | inactive | inactive | 43.8 µM (active) | –
O=C(O)c1[nH]n(-c2ccc(S(=O)(=O)O)cc2)c(=O)c1N=Nc1ccc(S(=O)(=O)O)cc1 | – | – | inactive | inactive | inactive | inactive | – | –
CCCCCCCCCCCCCCOS(=O)(=O)O | 43.8 µM (active) | – | inactive | inactive | – | inactive | 22.3 µM (active) | 31.3 µM (active)
Cc1cc(Cc2ccc(N)c(C)c2)ccc1N | 0.844 µM (active) | inactive | inactive | inactive | inactive | inactive | – | –
CS(=O)(=O)c1ccc([C@@H](C[C@H]2CCC(=O)C2)C(=O)Nc2cnccn2)cc1Cl | – | – | inactive | inactive | inactive | inactive | – | –
Cc1c(C)c2c(c(C)c1O)CCC(C)(COc1ccc(CC3SC(=O)NC3=O)cc1)O2 (stereo not given) | 1.91 µM (active) | – | inactive | inactive | inactive | inactive | 19 µM (active) | –
NC(=Nc1ccccc1)Nc1ccccc1 | – | – | inactive | inactive | inactive | inactive | – | –
CN(C)C(=O)NC1(c2ccccc2)CCN(CC[C@@]2(c3ccc(F)c(F)c3)CN(C(=O)c3ccccc3)CCO2)CC1 | – | – | inactive | inactive | inactive | inactive | – | –
